Results filed as inconclusive are left out. The source made the active and inactive calls. Calls follow the shape of the dose curve; as a rule, active = well fitted curve in the direction sought with a large enough effect; inconclusive = small, poorly fitted or top-dose-only effect, or another doubt; inactive = no such curve, though single readings can be large; an effect the other way counts as inactive or inconclusive.
How the values were obtained:
[1] = target: Rap guanine nucleotide exchange factor 3 (Homo sapiens) (UniProt O95398); assay: Confirmatory qHTS for agonist of cAMP-regulated guanine nucleotide exchange factor 3 (EPAC1) (AID 1645881);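 also: EPAC1 catalysed release of BODIPY-GDP from Rap1B seen as fluorescence loss; nearly all actives have a fitted effect of over 75% in size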
Rap guanine nucleotide exchange factor 3 (Homo sapiens), sequence (O95398 whole entry, looked up): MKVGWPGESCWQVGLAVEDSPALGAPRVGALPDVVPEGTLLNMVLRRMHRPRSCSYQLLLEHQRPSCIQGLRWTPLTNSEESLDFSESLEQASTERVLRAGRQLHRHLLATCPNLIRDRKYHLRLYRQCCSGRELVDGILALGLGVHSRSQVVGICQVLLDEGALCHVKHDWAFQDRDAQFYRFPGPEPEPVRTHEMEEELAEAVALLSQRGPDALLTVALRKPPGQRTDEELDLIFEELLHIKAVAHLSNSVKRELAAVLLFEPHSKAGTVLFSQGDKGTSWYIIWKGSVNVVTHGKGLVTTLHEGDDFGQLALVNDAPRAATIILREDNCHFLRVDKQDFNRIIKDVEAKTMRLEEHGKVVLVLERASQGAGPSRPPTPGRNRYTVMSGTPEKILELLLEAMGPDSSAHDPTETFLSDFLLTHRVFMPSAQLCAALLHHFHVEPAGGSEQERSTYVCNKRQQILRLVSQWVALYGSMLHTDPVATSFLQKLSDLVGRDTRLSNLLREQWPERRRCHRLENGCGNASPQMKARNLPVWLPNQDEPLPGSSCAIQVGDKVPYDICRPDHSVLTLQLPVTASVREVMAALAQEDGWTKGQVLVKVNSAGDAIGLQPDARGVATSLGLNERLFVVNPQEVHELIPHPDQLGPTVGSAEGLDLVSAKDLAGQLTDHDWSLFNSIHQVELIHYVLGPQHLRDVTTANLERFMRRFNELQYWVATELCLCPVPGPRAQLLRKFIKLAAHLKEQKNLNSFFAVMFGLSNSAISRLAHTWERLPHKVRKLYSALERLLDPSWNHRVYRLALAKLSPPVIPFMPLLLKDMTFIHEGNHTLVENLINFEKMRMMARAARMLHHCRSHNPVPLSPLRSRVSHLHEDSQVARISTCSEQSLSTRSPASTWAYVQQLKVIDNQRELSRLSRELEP

[2] = target: Rap guanine nucleotide exchange factor 4 (Homo sapiens) (UniProt Q8WZA2); assay: Confirmatory qHTS for agonist of cAMP-regulated guanine nucleotide exchange factor 4 (EPAC2) (AID 1645884);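 also: nucleotide exchange releases bodipy-GDP from Rap1 and this lowers its fluorescence; nearly all actives have a fitted effect of over 65% in size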
Rap guanine nucleotide exchange factor 4 (Homo sapiens), sequence (Q8WZA2 whole entry, looked up): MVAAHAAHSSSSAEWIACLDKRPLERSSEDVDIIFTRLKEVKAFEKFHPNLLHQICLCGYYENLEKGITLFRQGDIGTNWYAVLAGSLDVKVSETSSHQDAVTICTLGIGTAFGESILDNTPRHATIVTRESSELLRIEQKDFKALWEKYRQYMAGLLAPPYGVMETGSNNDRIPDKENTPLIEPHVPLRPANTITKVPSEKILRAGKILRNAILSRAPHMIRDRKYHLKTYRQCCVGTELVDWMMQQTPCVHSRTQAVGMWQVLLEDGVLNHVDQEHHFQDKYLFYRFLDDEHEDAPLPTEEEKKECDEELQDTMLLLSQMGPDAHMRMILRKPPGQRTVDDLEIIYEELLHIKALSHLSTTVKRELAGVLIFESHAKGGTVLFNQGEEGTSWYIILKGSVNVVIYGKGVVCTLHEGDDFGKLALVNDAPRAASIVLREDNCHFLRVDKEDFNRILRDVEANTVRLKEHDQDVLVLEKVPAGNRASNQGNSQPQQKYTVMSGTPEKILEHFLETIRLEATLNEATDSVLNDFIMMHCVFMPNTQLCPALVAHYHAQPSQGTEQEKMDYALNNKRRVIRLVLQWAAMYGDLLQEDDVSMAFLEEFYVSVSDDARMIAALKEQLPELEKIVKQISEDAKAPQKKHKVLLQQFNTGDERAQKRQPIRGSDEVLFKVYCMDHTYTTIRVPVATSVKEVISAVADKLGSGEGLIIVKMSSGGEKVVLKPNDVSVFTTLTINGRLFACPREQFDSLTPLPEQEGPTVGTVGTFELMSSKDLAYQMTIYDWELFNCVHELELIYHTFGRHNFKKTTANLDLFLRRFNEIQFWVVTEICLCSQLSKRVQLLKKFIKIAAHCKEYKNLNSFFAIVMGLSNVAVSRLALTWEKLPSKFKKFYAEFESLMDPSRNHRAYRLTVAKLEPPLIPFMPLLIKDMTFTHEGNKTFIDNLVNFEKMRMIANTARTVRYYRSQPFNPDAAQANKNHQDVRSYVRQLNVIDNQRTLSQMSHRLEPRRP

[3] = target: Rap guanine nucleotide exchange factor 3 (Homo sapiens) (UniProt O95398); assay: Counterscreen qHTS for antagonist of cAMP-regulated guanine nucleotide exchange factor 3 (EPAC1) (AID 1645888);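 also: fluorescence loss as bound BODIPY-GDP is released from Rap1B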
In short: (§1)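 Rap1B–BODIPY-GDP (250 nM) with 50 uM GDP; compounds pin-transferred to 9.74 nM–152 uM final (activator) or from 7.32 nM upwards (inhibitor). Fluorescence Ex/Em 480/540 nm read at 5 and 30 min, then after adding cAMP or buffer, at room temperature.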

[4] = target: Rap guanine nucleotide exchange factor 3 (Homo sapiens) (UniProt O95398); assay: Counterscreen qHTS for agonist of cAMP-regulated guanine nucleotide exchange factor 3 (EPAC1) (AID 1645889); also: nearly all actives have a fitted effect of over 40% in size
In short: as §1

Measured: Potency

COc1cccc(C(c2nnnn2C2CCCCC2)N2CCC3(CC2)C(=O)NCN3c2ccccc2)c1OC (configuration not stated)
inactive: [1] | [2] | [3]

O=C1NCN(c2ccccc2)C12CCN(C(c1cc3ccccc3o1)c1nnnn1C1CCCCC1)CC2 (configuration not stated)
inactive: all assays above
